Measured values from ChEMBL document CHEMBL4513216, “Probing the Open Global Health Chemical Diversity Library for Multistage-Active Starting Points for Next-Generation Antimalarials” (ACS Infect Dis, 2020).
The campaign covered roughly 69,000 compounds. About 8,600 (12%) showed an effect of 50% or more. The sample holds strong results, similar compounds and a random draw of the others, so the mix is not that of the screen.

System: Plasmodium berghei
Assay: Screen against P. berghei liver stage (PbLuc), transformed with Luciferase, at 10uM
Assay type: functional, HepG2
Conditions: tested at 10 uM

Structure (SMILES) | INHIBITION [%]
CC(CNC(=O)c1ccc(C#N)cc1)N1CCc2ccccc21 (stereo not drawn) | 83.2
CN(Cc1nccn1CC(F)(F)F)C(=O)c1ccc2c(c1)OCO2 | 6.33
Cc1ccoc1C(=O)N1CCCN(Cc2cnn(C)c2)CC1 | 15.6
CCc1ncc(-c2nccn2-c2cccc(CC(=O)O)c2)cn1 | 16.3
Cc1noc2nc(C3CCCN(Cc4ccncc4)C3)cc(C(F)F)c12 (stereo not drawn) | 34
Cc1cnccc1-c1cnn(CCNC(=O)c2cccnc2)c1C1CC1 | 16.5
c1ccc(-c2nc(CCNCc3cccnc3)co2)cc1 | 45.3
O=C1CC2(CCN(Cc3ccccn3)C2)CN1c1cncnc1 (stereo not drawn) | -3.41
Cc1ccc(CC(=O)N2CCOCC2c2c(C)n[nH]c2C)cc1 (stereo not drawn) | 67.5
O=C(CCn1cccn1)NCC(c1cccs1)N1CCCC1 (stereo not drawn) | 66.9
CC(C(=O)N1CCN(c2ncccn2)CC1)n1cncn1 (stereo not drawn) | 10
c1cnc(N2CCOCC3(C2)CN(c2nccs2)CCO3)nc1 (stereo not drawn) | 44.8
Cn1cccc1C(=O)N1CCC2(CC1)CCN2S(C)(=O)=O | 20.1
CC(C)CN1CCCC1c1ccc(C(=O)Nc2ccc3[nH]nnc3c2)s1 (stereo not drawn) | 51.1
Cc1cccc(NC(=O)c2cccc(OCc3nnnn3C)c2)n1 | 60
CC(C)C1COC2(CCN(Cc3ccco3)CC2)C1 (stereo not drawn) | -2.35
CNS(=O)(=O)c1ccc(C(=O)N2CCCC2c2ccccc2C)o1 (stereo not drawn) | 7.27
COc1ccc(C[C@H]2CN(c3cc(OC)ncn3)CC[C@H]2OC)cc1 | 74.8
O=C(COc1cccc(Cl)c1)N1CCOCC(O)(CN2CCCC2)C1 (stereo not drawn) | -18.9
CCCN1CCC=C(C2c3nc[nH]c3CCN2C(=O)c2ccco2)C1 (stereo not drawn) | 25.1
c1cncc(CN2CCC(c3csc4nccn34)CC2)c1 | 3.295
CN1CCN(C2CCN(Cc3cn4ccccc4n3)CC2)C1=O | -22.3
CNc1cnc(CC2COCCN(CCOc3ccccc3)C2)cn1 (stereo not drawn) | 39.7
CN1CCCN(c2nccc(-c3c[nH]c4ccc(Br)cc34)n2)CC1 | 41.2
Clc1ccccc1CN1CCc2nc(C3CCCNC3)ncc2C1 (stereo not drawn) | 6.32
CNC(=O)N1CCC2(CC1)c1ncc(C)n1CCN2C | 48.4
CCn1ccnc1CN1CCN(C(C)C(=O)NC2CCCC2)CC1 (stereo not drawn) | 36.85

Structure (SMILES) | INHIBITION [%]
O=C(c1cccc2cccnc12)N1CCCC(n2ccnc2)C1 (stereo not drawn) | 17.02
COc1ccc(CNc2c(C)nn(C(C)C)c2C)cc1 | 69.3
O=C(CCc1ccccc1Cl)NS(=O)(=O)c1ccc2c(c1)OCCO2 | -19.265
CSc1nsc(NC(=O)N(C)Cc2ccc3c(c2)OCO3)n1 | -29.6
Cc1cc(NC(=O)CN2CCc3cnc(C(C)C)nc3C2)on1 | -0.113
Cc1cc(C)cc(OCC(O)CN2CCN(c3nccs3)CC2)c1 (stereo not drawn) | 53.4
O=C(Cc1ccccc1C(F)(F)F)N1CCC2(CC1)OCCCC2O (stereo not drawn) | 13.2
Cc1cc(N2CCN(C(=O)[C@@H]3C[C@H]4C=C[C@@H]3C4)CC2)cc(C)n1 | -1.84
CCNC(=O)[C@@H]1C[C@@H](NC(=O)Cc2ccccn2)CN1CCCSC | 41.8
COC(=O)N1CCC(CNC(=O)C2CC2)CC1 | -10.8
Cc1ccc(C(=O)N2CCc3c(CN4CCCC4)nn(C)c3C2)cc1C | 44.3
COc1cc(F)c(S(=O)(=O)Nc2cnc(O)cc2C)cc1OC | -3.83
Cn1ccc(C(=O)N2CCN(c3ccccn3)CC2)cc1=O | 36.1
CCc1nnc2n1CCN(CC(=O)N1CCc3ccccc3C1)C2 | 59.7
CN(C)Cc1cc(C2CCN(C(=O)C3CC34CCC4)CC2)nn1C (stereo not drawn) | 8.53
O=C(O)c1cccc(CN2CCCC(c3ccn[nH]3)C2)c1 (stereo not drawn) | 21.45
COCC(=O)Nc1ccc(-c2noc([C@@H]3CCCN3C(C)C)n2)cn1 | 35.8
CCC(C)[C@H](N)c1nnc(SCC(=O)Nc2cc(C)ccc2C)o1 (stereo partly drawn) | 22.2
O=C(CCc1cccnc1)N(Cc1ccsc1)CC1CCCO1 (stereo not drawn) | -9.86
CC(C)c1nnc(CN2CCC3(CC2)Nc2ccccc2NC3=O)o1 | -20.7
CCO[C@H]1CN(C(=O)c2ccc3c(c2)OCO3)[C@@H]2COC[C@H]12 | 57.9
CCCOCCNc1nc2c(s1)c(C)nn2C | -18.6
COc1cccc(CN2CCN(c3cccc(C(C)C)n3)CC2)c1F | -26.1
Cc1nc(NC(=O)c2c3c(nn2C2CCS(=O)(=O)C2)CCC3)sc1C (stereo not drawn) | -14.9
CC(C)c1nnc(NC(=O)NCc2cccnc2NCCN(C)C)s1 | 25.7
CCC(C(=O)NC1(COC)CCCC1)n1cccn1 (stereo not drawn) | 8.08
